Screening results from PubChem.
This is a sample that favours compounds with a hit; in the whole collection about 19% have one here.
TDP1 cell noCPT – qHTS for Inhibitors of human tyrosyl-DNA phosphodiesterase 1 (TDP1): qHTS in cells in absence of CPT; Potency, µM (top dose mostly 46.2 µM), without a hit: top-dose activity change, negative = growth inhibition, most hits filed as inhibitors; AID 686978, 2013; hit rate 15% among 420,000; DT40 Tdp1-/- hTDP1 cells, no CPT, ATP luminescence, 48 h; further: potency means the concentration at half of the fitted maximal effect; on the % scale 0 is the no-effect control and ±100 the full control effect; nearly all actives have a fitted effect of over 55% in size
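Camptothecin absent (DMSO only). Human TDP1-complemented DT40 knockout cells, 400 cells/well, 37 °C for minimum 48 hr; ATP measured via CellTiter-Glo, 30 min dark incubation, luminescence.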
Chronic BCR inh – qHTS Assay to Find Inhibitors of Chronic Active B-Cell Receptor Signaling; ABC-DLBCL IkBa-CBG/CBR reporter, luminescence ratio, 4 h; Potency, µM (top dose mostly 46.1 µM), inactives show at the top dose activity change, negative = inhibition, actives largely listed as inhibitors; hit rate 0.05% among 340,000; active means well fitted inhibition curve with a large enough effect in the signal ratio, with a control signal flat, not every such curve was filed as active; inconclusive means small, poorly fitted or top-dose-only effect, or effect the other way, or a change in a side signal; the % refers to the signal ratio;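 further: potency means the concentration at half of the fitted maximal effect; plate controls were basal doxycycline-induced cells for no effect and cells given 10 µM MG132 for full effect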
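Cell line TMD8 (human ABC DLBCL), stably expressing tet-inducible CBG68-IkBa fusion and CBR; IMDM/0.5% FBS; cpd up to 46 uM; dox induction, 4 h, 37C/5% CO2; dual luminescence; green/red ratio; MG132 control.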
TDP1 cell CPT – qHTS for Inhibitors of human tyrosyl-DNA phosphodiesterase 1 (TDP1): qHTS in cells in presence of CPT | chicken DT40 Tdp1-/-;hTDP1 cells + 20 nM CPT, ATP luminescence, 48 h | Potency, µM (titrated, usually from 46.2 µM), for the others: at the top dose activity change, negative = growth inhibition, hits mostly inhibitors | hit rate 12% among 420,000; further: potency means the concentration at half of the fitted maximal effect; on the % scale 0 is the no-effect control and ±100 the full control effect; nearly all actives have a fitted effect of over 55% in size
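Chicken DT40 Tdp1-/- cells complemented with human TDP1, 400 cells/well, exposed to compounds plus 20 nM camptothecin for at least 48 h at 37 C; viability read as ATP content by CellTiter-Glo luminescence.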
IL-1B inflam inh – qHTS for Inhibitors of Inflammasome Signaling: IL-1-beta AlphaLISA Primary Screen. hit rate 4.7% among 360,000. THP-1 LPS/ATP IL-1B secretion, AlphaLISA, 16 h; active compounds read low. activity change, % at 57.5 µM; in the data active means activity change below about -50%; inconclusive means mostly about -30% to -49%; further: on the % scale 0 is the no-effect control and ±100 the full control effect
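Secreted IL-1B measured by AlphaLISA bead assay after 16 h compound exposure of THP-1 cells; compounds (final up to 57.5 uM) added 1 h before LPS (250 ng/mL) and ATP (1.25 mM) stimulation; lower signal means less secretion.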
SW480 rereplic – A quantitative high throughput screen for small molecules that induce DNA re-replication in SW480 colon adenocarcinoma cells; SW480 DNA re-replication, Hoechst DNA content imaging, 48 h; Potency, µM (top dose mostly 46.1 µM), inactives show at the highest dose re-replication activation, usual class: activators; hit rate 1.8% among 340,000; AID 624297, 2012; further: potency means the concentration at half of the fitted maximal effect; % of control where 0% means no effect; nearly all actives have a fitted effect of over 55% in size
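DNA re-replication was detected as more nuclei of elevated Hoechst intensity after 48 hr exposure to compound (23 nL pinned per well of 250 cells).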
MCF10A rerep – A quantitative high throughput screen for small molecules that induce DNA re-replication in MCF 10a normal breast cells; MCF 10A DNA re-replication, Hoechst nuclear intensity, 48 h; hit rate 2.9% among 350,000; AID 624296, 2012; Potency, µM (doses to about 46.1 µM), for the others: at the highest dose activity, positive = re-replication, hits mostly activators; further: potency means the concentration at half of the fitted maximal effect; % of control where 0% means no effect; nearly all actives have a fitted effect of over 50% in size
* marks the source's active call; other numbers are inactive results; ? = inconclusive; . = not tested or not shown; ! = a repeat was not active; [ ] = dose if it differs, or a comment. Unless noted, the call rests on the fitted dose curve; in most records, active means well fitted curve in the direction sought with a large enough effect; inconclusive means small, poorly fitted or top-dose-only effect, or another doubt; inactive means no such curve, though single readings can be large; an effect the other way counts as inactive or inconclusive.

SMILES | TDP1 cell noCPT | Chronic BCR inh | TDP1 cell CPT | IL-1B inflam inh | SW480 rereplic | MCF10A rerep
CN(Cc1ccccc1)c1nc2c(c(=O)[nH]c(=O)n2C)n1Cc1ccccc1 | ? | ? | -29.2% | 17.3 | -11.9% | ?
COc1ccccc1CNS(=O)(=O)c1ccc(Cl)s1 | -29.0% | -2.2% | 1.9% | 8.7 | -7.7% | -1.4%
Cc1ccc(Cl)cc1-c1cc(C(=O)NCc2cccc(Cl)c2)[nH]n1 | ? | . | 18.4µM* | -50.7* | . | .
COc1cccc(CN(C)C(=O)c2ccc(S(=O)(=O)Nc3cccc(C)c3C)cc2)c1OC | 18.4µM* | . | 18.4µM* | -11.9 | . | .
O=C(OCc1cn([C@@H]2CN(Cc3cccs3)[C@@H](c3ccccc3)C[C@H]2O)nn1)c1ccccc1 | -1.5% | . | 13.4% | 4.5 | . | .
O=C(COC(=O)Cc1n[nH]c(=O)c2ccccc12)Nc1ccc(Cl)cn1 | 2.4% | ? | -22.2% | 68.1 | -5.0% | 21.7%
CN=C1S/C(=C\c2cccn2-c2cccc(Br)c2)C(=O)N1C | -14.9% | . | -17.5% | -2.0 | -0.3% | -0.3%
CC(NC(=O)c1cc(COc2ccc(-n3cncn3)cc2)on1)c1ccc(F)cc1 (centres undefined) | ? | . | ? | -24.2 | . | .
O=C(Nc1ccc(NC(=O)c2ccccc2)c2ccccc12)c1ccccc1 | -6.7% | . | -10.6% | -8.3 | . | .
COc1ccc(-c2nn(-c3ccccc3)cc2/C=C(\CC(=O)O)c2nc3ccccc3s2)cc1OC | ? | ? | -6.7% | 6.9 | 2.1% | 18.4µM*
CC1=C(C(=O)Nc2ccccc2)C(c2ccncc2)n2nc(SCc3ccccc3Cl)nc2N1 (centres undefined) | -14.8% | . | -3.0% | . | . | .
CCCOc1ccc(C(=O)Nc2ccc(Cl)c(-c3nc4ncccc4o3)c2)cc1 | 10.3µM* | . | 23.1µM* | . | . | .
Cc1ccc(CNC(=O)CCc2cn(Cc3ccc(C)cc3)c3ccccc23)cc1 | -24.7% | . | -24.6% | . | . | .
COc1cccc(S(=O)(=O)N2CCN(c3nc(-c4cccs4)nc4ccccc34)CC2)c1 | 10µM* | . | 14.1µM* | . | . | .
Cc1ccc(CN2CCOc3ccc(CN4CCN(CCO)CC4)cc3C2)s1 | -14.5% | . | 10.4% | . | . | .
Cc1ccc(OCC(=O)Nc2ccc(Cl)c(-c3nc4ncccc4o3)c2)c(C)c1 | 14.6µM* | ? | ? | . | . | .
CCOC(=O)c1c(NC(=O)CN2C(=O)NC3(CCCCC3C)C2=O)sc(C)c1C (centres undefined) | 20.6µM* | ? | 20.6µM* | 2.2 | -0.3% | ?
CS(=O)(=O)Nc1nc2ccccc2[nH]1 | -1.6% | -1.7% | -9.2% | 11.6 | -3.5% | 1.5%
COc1ccc(F)cc1-c1cc(NC=O)c2ncc(-c3cccc(C(F)(F)F)c3)n2c1 | 4.61µM* | . | 5.17µM* | 2.5 | . | .
CC(=O)Nc1ccc(NC(=O)c2ccc(-c3ccnn3C)c3ccoc23)cc1 | ? | . | ? | -92.8* | . | .
O=C(COc1ccc(Cl)cc1)NNC(=O)c1ccccn1 | ? | ? | ? | 51.9 | 12.3% | 20.8%
O=C(NCCO)c1cccc(-c2cnc3cccnn23)c1 | ? | . | ? | -16.3 | . | .
COP(=O)(OC)c1ccc(NCc2cc(O)ccc2O)cc1 | 4.11µM* | . | 4.61µM* | 0.0 | ? | ?
CCOC(=O)/C=c1/s/c(=C/c2ccccc2OC)c(=O)n1CC(=O)N1CCOCC1 | -46.3% | . | ? | -13.0 | -1.7% | 16.0%
CCOC(=O)c1cc2cc([N+](=O)[O-])ccc2oc1=O | 0.8% | 3.4% | 0.4% | -5.9 | ? | 7.6%
SMILES | TDP1 cell noCPT | Chronic BCR inh | TDP1 cell CPT | IL-1B inflam inh | SW480 rereplic | MCF10A rerep
Cn1c(N)c(C(=O)COC(=O)/C=C/c2ccc(Cl)cc2)c(=O)n(C)c1=O | ? | 9.2% | ? | 15.2 | -2.0% | 2.0%
Cc1c(Cl)cccc1NC(=O)Nc1ccc(C(N)=O)cc1 | -24.2% | ? | 5.7% | 1.9 | 9.7% | -2.2%
COc1cccc(-c2cc(NC(C)=O)c3ncc(-c4ccc(OC)c(OC)c4)n3c2)c1 | 20.6µM* | . | ? | -80.8* | . | .
COc1cc(CNC(=O)c2cc(-c3cc(F)ccc3OCC3CCCO3)n[nH]2)cc(OC)c1 (centres undefined) | 20.6µM* | . | ? | -21.5 | . | .
CC(=O)Nc1cc(-c2ccc(N3CCN(C)CC3)cc2)cn2c(-c3cccc(C(C)=O)c3)cnc12 | ? | . | ? | -23.2 | . | .
COc1ccc(CN2CCN(Cc3ccc(Br)cc3)CC2)c(OC)c1OC | 16.4µM* | -14.2% | ? | -4.6 | -10.6% | ?
Cc1cc(C)cc(OCC(=O)N2CCN(c3ncccn3)CC2)c1 | -6.7% | -0.3% | -19.3% | 16.9 | -2.2% | 12.8%
O=C(OCc1ccccc1)c1ccc(NCc2cc(O)ccc2O)cc1 | 3.66µM* | . | 4.61µM* | -76.2* | ? | ?
